Inconclusive results are not listed. The source made the active and inactive calls. Calls come from the whole dose curve; as a rule, active = well fitted curve in the direction sought with a large enough effect; inconclusive = small, poorly fitted or top-dose-only effect, or another doubt; inactive = no such curve, though single readings can be large; an effect the other way counts as inactive or inconclusive.
Assays:
[1] = target: Rap guanine nucleotide exchange factor 3 (Homo sapiens) (UniProt O95398); assay: Confirmatory qHTS for agonist of cAMP-regulated guanine nucleotide exchange factor 3 (EPAC1) (AID 1645881);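 note: EPAC1 catalysed release of BODIPY-GDP from Rap1B seen as fluorescence loss; 100% = effect of cAMP agonist control; nearly all actives have a fitted effect of over 75% in size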
[2] = target: Rap guanine nucleotide exchange factor 4 (Homo sapiens) (UniProt Q8WZA2); assay: Confirmatory qHTS for agonist of cAMP-regulated guanine nucleotide exchange factor 4 (EPAC2) (AID 1645884);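 note: nucleotide exchange releases bodipy-GDP from Rap1 and this lowers its fluorescence; % is set by controls: 0 for no effect and ±100 for the full control effect; nearly all actives have a fitted effect of over 65% in size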
[3] = target: Rap guanine nucleotide exchange factor 4 (Homo sapiens) (UniProt Q8WZA2); assay: Confirmatory qHTS for antagonist of cAMP-regulated guanine nucleotide exchange factor 4 (EPAC2) (AID 1645885); note: nearly all actives have a fitted effect of over 25% in size; note: potency is the fitted concentration of half-maximal effect; for activity change, negative = inhibition: % is set by controls: 0 for no effect and ±100 for the full control effect
[4] = target: Rap guanine nucleotide exchange factor 3 (Homo sapiens) (UniProt O95398); assay: Counterscreen qHTS for antagonist of cAMP-regulated guanine nucleotide exchange factor 3 (EPAC1) (AID 1645888);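 note: fluorescence loss as bound BODIPY-GDP is released from Rap1B; % of control where 0% means no effect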
Summary of the method: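 Measured: fluorescence of BODIPY-GDP bound to Rap1B, which falls as exchange proceeds. Conditions include 50 uM competing GDP, 5 and 30 min reads, and a later cAMP challenge for antagonist detection.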

Rap guanine nucleotide exchange factor 4 (Homo sapiens), sequence (Q8WZA2 whole entry, looked up): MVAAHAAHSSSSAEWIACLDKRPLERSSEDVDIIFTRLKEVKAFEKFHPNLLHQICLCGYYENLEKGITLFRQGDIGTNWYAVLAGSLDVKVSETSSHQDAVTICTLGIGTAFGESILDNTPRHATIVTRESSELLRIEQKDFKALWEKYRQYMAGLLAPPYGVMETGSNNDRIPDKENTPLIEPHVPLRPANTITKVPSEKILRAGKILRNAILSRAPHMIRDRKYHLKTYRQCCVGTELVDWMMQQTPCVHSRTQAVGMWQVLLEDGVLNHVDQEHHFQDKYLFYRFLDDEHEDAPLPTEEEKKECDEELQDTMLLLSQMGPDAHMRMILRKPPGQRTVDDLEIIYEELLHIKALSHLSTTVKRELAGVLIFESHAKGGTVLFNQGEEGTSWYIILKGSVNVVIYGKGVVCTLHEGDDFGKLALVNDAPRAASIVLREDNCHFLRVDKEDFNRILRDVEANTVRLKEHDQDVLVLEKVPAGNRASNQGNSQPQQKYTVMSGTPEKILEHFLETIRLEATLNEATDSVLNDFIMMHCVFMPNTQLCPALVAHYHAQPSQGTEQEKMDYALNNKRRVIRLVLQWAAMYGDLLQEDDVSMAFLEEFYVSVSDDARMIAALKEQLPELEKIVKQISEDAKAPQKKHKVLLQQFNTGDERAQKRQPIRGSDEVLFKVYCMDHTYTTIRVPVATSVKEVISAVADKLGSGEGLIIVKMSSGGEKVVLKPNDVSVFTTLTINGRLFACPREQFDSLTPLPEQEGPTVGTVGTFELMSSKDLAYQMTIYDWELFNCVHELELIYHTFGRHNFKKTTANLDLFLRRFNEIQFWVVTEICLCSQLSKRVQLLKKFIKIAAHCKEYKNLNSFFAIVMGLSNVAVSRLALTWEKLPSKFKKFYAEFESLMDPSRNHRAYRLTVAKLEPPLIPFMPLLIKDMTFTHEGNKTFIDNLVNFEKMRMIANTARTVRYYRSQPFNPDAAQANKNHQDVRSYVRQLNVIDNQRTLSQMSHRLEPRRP
Rap guanine nucleotide exchange factor 3 (Homo sapiens), sequence (O95398 whole entry, looked up): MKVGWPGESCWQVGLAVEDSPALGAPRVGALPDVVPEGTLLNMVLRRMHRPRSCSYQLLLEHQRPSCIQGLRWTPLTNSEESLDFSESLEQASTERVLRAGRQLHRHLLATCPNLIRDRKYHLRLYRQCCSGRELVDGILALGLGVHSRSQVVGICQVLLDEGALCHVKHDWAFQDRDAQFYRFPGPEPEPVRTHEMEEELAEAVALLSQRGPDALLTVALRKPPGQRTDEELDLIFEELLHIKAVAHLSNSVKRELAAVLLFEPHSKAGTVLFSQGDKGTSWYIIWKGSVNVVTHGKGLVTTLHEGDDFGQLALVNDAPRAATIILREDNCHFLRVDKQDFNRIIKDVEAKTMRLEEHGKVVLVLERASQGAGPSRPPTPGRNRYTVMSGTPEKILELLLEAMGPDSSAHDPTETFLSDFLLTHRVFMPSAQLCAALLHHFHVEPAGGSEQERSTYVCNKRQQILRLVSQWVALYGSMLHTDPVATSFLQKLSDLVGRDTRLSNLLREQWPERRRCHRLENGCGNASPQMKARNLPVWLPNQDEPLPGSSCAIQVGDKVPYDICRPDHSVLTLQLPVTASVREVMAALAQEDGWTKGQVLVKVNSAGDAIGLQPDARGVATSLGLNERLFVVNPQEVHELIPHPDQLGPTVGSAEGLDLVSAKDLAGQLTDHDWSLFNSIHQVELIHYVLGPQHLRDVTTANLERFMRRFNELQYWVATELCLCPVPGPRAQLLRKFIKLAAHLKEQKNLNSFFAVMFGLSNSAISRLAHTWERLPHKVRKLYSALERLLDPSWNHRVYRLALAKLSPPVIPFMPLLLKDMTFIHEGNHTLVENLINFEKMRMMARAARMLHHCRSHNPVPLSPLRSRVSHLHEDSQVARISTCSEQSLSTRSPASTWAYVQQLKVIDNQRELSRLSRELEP

CCCc1ccc2oc(C(=O)NCCc3nc(C(=O)OCC)cs3)c(C)c2c1
inactive: Potency [1] | activation [2] -3.74% [at 17.1 µM, percent relative to cAMP agonist control] | Potency [3] | activity change, negative = inhibition [4] -14.7% [at 30.8 µM]

CCOC(=O)c1ccc(NC(=O)CC2Nc3cccc4cccc(c34)NC2=O)cc1 (centres undefined)
inactive: Potency [1] | Potency [2] | Potency [3] | Potency [4]

Cc1ccc(Cl)cc1N1CCN(C(=O)c2ccc(C)c(-n3c(C)nc4cccnc43)c2)CC1
inactive: Potency [1] | Potency [2] | outcome [3] inactive [at 12.7 µM] | Potency [4]

O=C(c1ccc(Br)cc1)C(CN1CCOCC1)c1ccccc1 (centres undefined)
inactive: Potency [1] | activation [2] 8.74% [at 17.1 µM, percent relative to cAMP agonist control] | Potency [3] | activity change, negative = inhibition [4] 16% [at 30.8 µM]

O=C(Nc1cccc(S(=O)(=O)NC2=NCCCCC2)c1)c1cc(-c2ccc(Cl)cc2)nc2ccccc12
inactive: Potency [1] | Potency [2] | Potency [3] | Potency [4]

COc1ccccc1-c1oc2ccccc2c1C#CC(C)(C)O
inactive: Potency [1] | Potency [2] | Potency [3] | Potency [4]

O=C(NCc1ccc2c(c1)CCN2C(=O)c1ccccc1)Nc1cccc(C(F)(F)F)c1
inactive: Potency [1] | Potency [2] | Potency [3] | Potency [4]

Cc1cccc(N(Cc2ccccc2)C(=O)CSC(C)C(=O)Nc2cc(C)on2)c1 (centres undefined)
active: Potency [3] 95.3 µM
inactive: Potency [1] | Potency [2] | Potency [4]

Cc1cccc(Cn2c(COc3ccccc3)nc3ccccc32)c1
inactive: Potency [1] | Potency [2] | Potency [3] | Potency [4]

Cc1ccc(SC/C(O)=C(\C#N)c2nc3ccccc3s2)cc1
inactive: Potency [1] | Potency [2] | Potency [3] | Potency [4]

CC(C)(C)C(C(=O)n1cccc1C#N)c1ccccc1 (centres undefined)
inactive: Potency [1] | activation [2] 5.44% [at 17.1 µM, percent relative to cAMP agonist control] | Potency [3] | activity change, negative = inhibition [4] 3.86% [at 30.8 µM]

Oc1c(C2=NCCNC(C(F)(F)F)=C2)ccc2ccccc12
inactive: Potency [1] | Potency [2] | Potency [3] | Potency [4]

CC1=NN(c2cccc(C(=O)O)c2)C(=O)/C1=C\C=C/c1ccccc1
inactive: Potency [1] | Potency [2] | Potency [3] | Potency [4]

N#C/C(=C\c1ccc(OCc2ccc(C(=O)O)cc2)cc1)C(=O)N1CCOCC1
inactive: Potency [1] | Potency [2] | Potency [4]
active: Potency [3] 21.3 µM

CN(CCOc1ccc(Br)cc1)C(=O)CNC(=O)c1ccc2ccccc2c1
inactive: Potency [1] | activation [2] 0.226% [at 17.1 µM, percent relative to cAMP agonist control] | Potency [3] | activity change, negative = inhibition [4] -17.3% [at 30.8 µM]

C=CS(=O)(=O)N(Cc1ccccc1Br)[C@H](CO)CC(C)C
inactive: Potency [1] | activation [2] 1.88% [at 17.1 µM, percent relative to cAMP agonist control] | Potency [3] | activity change, negative = inhibition [4] -13.6% [at 30.8 µM]

COC(=O)CC1(C(=O)OC)Oc2ccc(Br)cc2C(=O)N1c1cccc(Cl)c1Cl (centres undefined)
inactive: Potency [1] | Potency [2] | Potency [4]
active: Potency [3] 1.69 µM

Cc1ccc(C)c(N2CCN(C(=O)c3ccc4c(=O)n5c(nc4c3)CCCCC5)CC2)c1
inactive: Potency [1] | activation [2] 5.24% [at 17.1 µM, percent relative to cAMP agonist control] | Potency [3] | activity change, negative = inhibition [4] -18% [at 30.8 µM]

CCOc1cc(/C=C2/NC(=O)NC2=O)cc(Br)c1OCc1ccc(C(=O)O)cc1
inactive: Potency [1] | activation [2] 4.12% [at 17.1 µM, percent relative to cAMP agonist control] | Potency [3] | activity change, negative = inhibition [4] -1.26% [at 30.8 µM]

Cc1cc(C)c(S(=O)(=O)/N=C2\C=C(Nc3ccc(C(=O)O)cc3)C(=O)c3ccccc32)c(C)c1
inactive: Potency [1] | Potency [2] | Potency [3] | Potency [4]

COc1ccc(/C=C2\C(=O)NC(=S)N2C(=O)c2ccc(F)cc2)cc1
inactive: Potency [1] | Potency [2] | Potency [3] | Potency [4]

C/C(=N\NC(=O)c1ccc(O)cc1)c1cccc(NC(=O)c2ccc(Cl)cc2)c1
inactive: Potency [1] | Potency [2] | Potency [3] | Potency [4]

CN(C)C(CNC(=O)c1cc(-c2ccco2)nc2ccccc12)c1ccccc1 (centres undefined)
inactive: Potency [1] | activation [2] 5.95% [at 17.1 µM, percent relative to cAMP agonist control] | Potency [3] | activity change, negative = inhibition [4] -8.2% [at 30.8 µM]

Cc1cccc(NC(=O)CN2C(=O)S/C(=C\c3cccn3-c3cccc(C(=O)O)c3)C2=O)c1
inactive: Potency [1] | Potency [2] | Potency [3] | Potency [4]

COc1cc2c(cc1OC)C(COc1cc(C)cc(C)c1)N(C(C)=O)CC2 (centres undefined)
inactive: Potency [1] | activation [2] -1.36% [at 17.1 µM, percent relative to cAMP agonist control] | Potency [3] | activity change, negative = inhibition [4] -10.1% [at 30.8 µM]

Cc1ccc(C(=O)N2CCc3cc(CNC(=O)CSc4ccccc4)ccc32)cc1
inactive: Potency [1] | Potency [2] | Potency [3] | Potency [4]

Reference: PubChem BioAssay (NCATS)
